Measured values reported in PubChem BioAssay AID1159580 (chemical genetic matrix, 2015).
The campaign covered roughly 5,500 compounds. About 2,000 (36%) were called active. About 18% were inconclusive and are not listed. Rule as the data show it: active = normalized growth mostly below about 0.91 (no sharp cut-off); inconclusive = no clear call, values can overlap the other calls; inactive = mostly above about 0.92. Some of the results follow.

Assay: chemical genetic growth profiling, strain panel (AID 1159580);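 also: tested at 20 µM; growth read once vehicle control cultures reached saturation at 30 °C; 1 = growth at the plate median or of vehicle wells; lower values mean less growth of the strain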
Details: growth OD

Measured: normalized growth

c1cncc(C2CCCCN2)c1 (configuration not stated)
inactive: S. cerevisiae deletion strains, locus YJR066W, strain TOR1, stronger effect = lower value 0.974 | S. cerevisiae deletion strains, locus YJR075W, strain HOC1, stronger effect = lower value 1.03 | S. cerevisiae deletion strains, locus YKL009W, strain mrt4, stronger effect = lower value 0.992 | S. cerevisiae deletion strains, locus YKL068W, stronger effect = lower value 1 | S. cerevisiae deletion strains, locus YKL085W, strain MDH1 (second series), stronger effect = lower value 0.998 | S. cerevisiae deletion strains, locus YKL085W, strain MDH1, stronger effect = lower value 0.998 | S. cerevisiae deletion strains, locus YKL160W, strain elf1, stronger effect = lower value 0.992 | S. cerevisiae deletion strains, locus YKL190W, strain CNB1, stronger effect = lower value 0.99 | S. cerevisiae deletion strains, locus YKR001C, strain vps1, stronger effect = lower value 0.986 | S. cerevisiae deletion strains, locus YKR026C, strain gcn3, stronger effect = lower value 0.996 | S. cerevisiae deletion strains, locus YKR091W, strain srl3, stronger effect = lower value 0.988 | S. cerevisiae deletion strains, locus YLL001W, strain dnm1, stronger effect = lower value 0.993 | S. cerevisiae deletion strains, locus YLL026W, stronger effect = lower value 0.996 | S. cerevisiae deletion strains, locus YLL041C, strain sdh2, stronger effect = lower value 0.991 | S. cerevisiae deletion strains, locus YLR027C, strain aat2, stronger effect = lower value 0.999 | S. cerevisiae deletion strains, locus YLR039C, strain RIC1, stronger effect = lower value 1.07 | S. cerevisiae deletion strains, locus YLR058C, strain SHM2, stronger effect = lower value 1.01 | S. cerevisiae deletion strains, locus YLR102C, strain apc9, stronger effect = lower value 1 | S. cerevisiae deletion strains, locus YLR113W, strain HOG1, stronger effect = lower value 0.997 | S. cerevisiae deletion strains, locus YLR221C, strain rsa3, stronger effect = lower value 0.991 | S. cerevisiae deletion strains, locus YLR258W, strain gsy2, stronger effect = lower value 1.02 | S. cerevisiae deletion strains, locus YLR262C, strain YPT6 (second series), stronger effect = lower value 0.986 | S. cerevisiae deletion strains, locus YLR262C, strain YPT6, stronger effect = lower value 1.06 | S. cerevisiae deletion strains, locus YLR268W, strain sec22, stronger effect = lower value 0.968 | S. cerevisiae deletion strains, locus YLR320W, strain mms22, stronger effect = lower value 0.981 | S. cerevisiae deletion strains, locus YLR330W, strain CHS5, stronger effect = lower value 1.03 | S. cerevisiae deletion strains, locus YLR342W, strain FKS1 (second series), stronger effect = lower value 1.02 | S. cerevisiae deletion strains, locus YLR342W, strain FKS1, stronger effect = lower value 0.986 | S. cerevisiae deletion strains, locus YLR357W, strain rsc2, stronger effect = lower value 0.959 | S. cerevisiae deletion strains, locus YLR370C, strain arc18, stronger effect = lower value 0.988 | S. cerevisiae deletion strains, locus YLR371W, strain rom2, stronger effect = lower value 0.985 | S. cerevisiae deletion strains, locus YLR384C, strain iki3, stronger effect = lower value 0.98 | S. cerevisiae deletion strains, locus YLR418C, strain cdc73, stronger effect = lower value 0.995 | S. cerevisiae deletion strains, locus YML016C, strain PPZ1, stronger effect = lower value 1.02 | S. cerevisiae deletion strains, locus YML032C, strain rad52, stronger effect = lower value 1.01 | S. cerevisiae deletion strains, locus YML120C, strain ndi1, stronger effect = lower value 0.998 | S. cerevisiae deletion strains, locus YML124C, strain tub3, stronger effect = lower value 0.998 | S. cerevisiae deletion strains, locus YMR058W, strain fet3, stronger effect = lower value 0.993 | S. cerevisiae deletion strains, locus YMR078C, strain ctf18, stronger effect = lower value 0.999 | S. cerevisiae deletion strains, locus YMR125W, strain sto1, stronger effect = lower value 0.981 | S. cerevisiae deletion strains, locus YMR129W, stronger effect = lower value 0.99 | S. cerevisiae deletion strains, locus YMR205C, strain PFK2, stronger effect = lower value 1.02 | S. cerevisiae deletion strains, locus YMR223W, strain ubp8, stronger effect = lower value 1.01 | S. cerevisiae deletion strains, locus YMR231W, strain pep5, stronger effect = lower value 0.981 | S. cerevisiae deletion strains, locus YMR307W, strain GAS1, stronger effect = lower value 1.11 | S. cerevisiae deletion strains, locus YNL067W, strain RPL9B, stronger effect = lower value 1.01 | S. cerevisiae deletion strains, locus YNL071W, strain lat1, stronger effect = lower value 0.998 | S. cerevisiae deletion strains, locus YNL153C, strain GIM3, stronger effect = lower value 1.02 | S. cerevisiae deletion strains, locus YNL183C, strain NPR1, stronger effect = lower value 0.965 | S. cerevisiae deletion strains, locus YNL209W, strain ssb2, stronger effect = lower value 0.991 | S. cerevisiae deletion strains, locus YNL233W, strain BNI4, stronger effect = lower value 1.03 | S. cerevisiae deletion strains, locus YNL248C, strain rpa49, stronger effect = lower value 0.987 | S. cerevisiae deletion strains, locus YNL250W, strain rad50, stronger effect = lower value 1.01 | S. cerevisiae deletion strains, locus YNL271C, strain bni1, stronger effect = lower value 0.996 | S. cerevisiae deletion strains, locus YNL298W, strain CLA4, stronger effect = lower value 0.988 | S. cerevisiae deletion strains, locus YNL307C, strain MCK1, stronger effect = lower value 0.997 | S. cerevisiae deletion strains, locus YNL322C, strain KRE1 (second series), stronger effect = lower value 0.985 | S. cerevisiae deletion strains, locus YNR049C, strain mso1, stronger effect = lower value 0.99 | S. cerevisiae deletion strains, locus YNR052C, strain pop2, stronger effect = lower value 0.995 | S. cerevisiae deletion strains, locus YOL012C, strain htz1 0.806 | S. cerevisiae deletion strains, locus YOL147C, strain pex11, stronger effect = lower value 0.991 | S. cerevisiae deletion strains, locus YOR001W, strain rrp6, stronger effect = lower value 0.994 | S. cerevisiae deletion strains, locus YOR061W, strain CKA2, stronger effect = lower value 1.01 | S. cerevisiae deletion strains, locus YOR069W, strain VPS5, stronger effect = lower value 0.993 | S. cerevisiae deletion strains, locus YOR070C, strain gyp1, stronger effect = lower value 0.978 | S. cerevisiae deletion strains, locus YOR080W, strain dia2, stronger effect = lower value 0.982 | S. cerevisiae deletion strains, locus YOR083W, strain WHI5, stronger effect = lower value 1 | S. cerevisiae deletion strains, locus YOR106W, strain vam3, stronger effect = lower value 0.997 | S. cerevisiae deletion strains, locus YOR136W, strain idh2, stronger effect = lower value 0.978 | S. cerevisiae deletion strains, locus YOR144C, strain elg1, stronger effect = lower value 0.996 | S. cerevisiae deletion strains, locus YOR184W, strain ser1, stronger effect = lower value 1 | S. cerevisiae deletion strains, locus YOR231W, strain MKK1, stronger effect = lower value 1 | S. cerevisiae deletion strains, locus YOR265W, strain rbl2, stronger effect = lower value 1.01 | S. cerevisiae deletion strains, locus YOR270C, strain vph1, stronger effect = lower value 1 | S. cerevisiae deletion strains, locus YOR290C, strain snf2, stronger effect = lower value 1 | S. cerevisiae deletion strains, locus YOR316C, strain cot1, stronger effect = lower value 0.998 | S. cerevisiae deletion strains, locus YPL051W, strain arl3, stronger effect = lower value 1.01 | S. cerevisiae deletion strains, locus YPL078C, strain atp4, stronger effect = lower value 0.994 | S. cerevisiae deletion strains, locus YPL106C, strain sse1, stronger effect = lower value 0.972 | S. cerevisiae deletion strains, locus YPL240C, strain hsp82, stronger effect = lower value 0.992 | S. cerevisiae deletion strains, locus YPL256C, strain CLN2, stronger effect = lower value 0.997 | S. cerevisiae deletion strains, locus YPR119W, strain clb2, stronger effect = lower value 0.989 | S. cerevisiae deletion strains, locus YPR141C, strain kar3, stronger effect = lower value 1 | S. cerevisiae deletion strains, locus YPR163C, strain tif3, stronger effect = lower value 0.99 | S. cerevisiae deletion strains, locus YPR167C, strain met16, stronger effect = lower value 0.999 | S. cerevisiae deletion strains, strain wtn01, stronger effect = lower value 0.957 | S. cerevisiae strains, strain wild type, stronger effect = lower value 1.01
